Compounds without any hit were thinned out: in the full panel of roughly 83,000, 20% have a hit.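 Testing used 96-well plates and a 48-hour single-concentration exposure. Example: -40 means 40% of the starting cells died.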 Active and inactive are the calls of the source. The calls were made as follows: active = growth percent below 10; inactive = the rest.
System: HL-60(TB) leukemia
Experiment: NCI-60 one-dose screen, 48 h (100 = growth as untreated, 0 = no growth, -100 = all killed)
Settings: 10 µM unless noted

| SMILES | growth |
| --- | --- |
| COc1cc2nccc(Oc3ccc(NC(=O)C4(C(=O)Nc5c(F)cc(F)cc5F)CC4)cc3)c2cc1Oc1ccc(N)cn1 | 38.3% (inactive) |
| COc1ccc(-c2nn(C(=O)c3cc(OC)c(OC)c(OC)c3)c3cc(N)ccc23)cc1 | 5.67% (active) |
| CCOc1ccc([C@@H]2[C@@H](Oc3ccccc3)C(=O)N2c2cc(OC)c(OC)c(OC)c2)cc1 | -36% (active) |
| COc1ccc2c(c1)[n+](=O)c(C(=O)/C=C/c1cc(OC)c(OC)c(OC)c1)c(C)n2[O-] | 42.6% (inactive) |
| O=S=Nc1ccc([N+](=O)[O-])cc1 | 102% (inactive) |
| CCOC(=O)C/C(C)=N\O | 94.5% (inactive) |
| CSc1ccc(N(C)c2nc(C)nc3c2CCC3)cc1 | -28.3% (active) |
| O=C(NCCO)C(F)(F)F | 103% (inactive) |
| CNCCCOc1c(Br)cc(CCNC(=O)/C(Cc2ccc(OC)c(Br)c2)=N/O)cc1Br | 21.3% (inactive) |
| CCN(CC)N=Nc1nn(C(=O)Nc2ccc(Cc3ccccc3)cc2)c2ccc(Cl)cc12 | 60.4% (inactive) |
| COC(CC(F)F)c1cn(S(=O)(=O)c2ccc(C)cc2)c2ccccc12 (stereo unspecified) | 8.92% (active) |

Source: PubChem BioAssay (NCI)
